Test results reported in PubChem BioAssay (NCATS).
Activity calls are given as the source filed them. Where a call stands in place of a potency, no number is given. Calls follow the shape of the dose curve; as a rule, active = well fitted curve in the direction sought with a large enough effect; inconclusive = small, poorly fitted or top-dose-only effect, or another doubt; inactive = no such curve, though single readings can be large or run the other way.

Molecular target: Guanine nucleotide-binding protein G(i) subunit alpha-1 (Homo sapiens) (UniProt P63096)
Sequence (P63096 whole entry, looked up): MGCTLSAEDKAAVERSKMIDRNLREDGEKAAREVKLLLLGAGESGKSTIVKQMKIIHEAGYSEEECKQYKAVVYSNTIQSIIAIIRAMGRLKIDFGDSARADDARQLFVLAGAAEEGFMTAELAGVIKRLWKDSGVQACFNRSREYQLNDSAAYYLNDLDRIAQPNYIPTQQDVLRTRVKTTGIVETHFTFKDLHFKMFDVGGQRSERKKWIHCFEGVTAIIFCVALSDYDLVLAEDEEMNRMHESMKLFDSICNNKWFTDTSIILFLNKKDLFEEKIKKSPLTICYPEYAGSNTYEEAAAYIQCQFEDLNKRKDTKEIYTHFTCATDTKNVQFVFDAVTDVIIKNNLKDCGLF
Assay: qHTS Assay for Inhibitors of RGS12 GoLoco Motif Activity (Green Fluorophore) (AID 879)
Settings: Galphai1/FITC-RGS12 GoLoco peptide, fluorescence polarization; series mostly up to 57.1 µM
From the text: Assay Overview: NIH Molecular Libraries Screening Centers Network [MLSCN] NIH Chemical Genomics Center [NCGC] MLSCN Grant: NS053754-01 Assay Provider: Siderovski, David P, University of North Carolina at Chapel Hill G-protein-coupled receptors (GPCRs) are major targets for drug discovery. The regulator of G-protein signaling (RGS)-protein family has important roles in GPCR signal transduction. RGS proteins contain a conserved RGS-box, which is often accompanied by other signaling regulatory elements. RGS proteins accelerate the deactivation of G proteins to reduce GPCR signaling; however, some also have an effector function and transmit signals. Combining GPCR agonists with RGS inhibitors should potentiate responses, and could markedly increase the agonist's regional specificity. The diversity of RGS proteins with highly localized and dynamically regulated distributions in brain makes them attractive targets for pharmacotherapy of central nervous system disorders. […] A complex of Gai1 and fluorescently labeled G-alpha-binding peptide (the "GoLoco motif") derived from RGS12 is incubated with library members. Inhibitors of the binding are detected by a decrease in the fluorescence polarization (FP) of the fluorophore. Protein was supplied by Prof. David Siderovski, University of North Carolina at Chapel Hill.
Assay Protocol: Reagents/Controls: Assay Buffer: 10 mM Tris-HCl, 150 mM NaCl, 0.1 mM GDP (prepared fresh), and 0.05% NP40 at pH 7.5. […] 10 nM FITC labeled peptide/50 nM protein in columns 1, 2, 5 - 48. Titration of unlabeled peptide control ([H][…][NH2], custom synthesized and HPLC-purified by Tufts University Core Facility) from 10 mM, then 1:2 dilution, 16-point in duplicate, pin-transferred to column 2, rows 1 to 32. Column 1 is neutral. FITC-labeled RGS12-GoLoco peptide was custom-synthesized and HPLC-purified by Michael Berne of Tufts University Assay Steps. Four uL of reagents were dispensed to 1536-well Greiner black solid-bottom plates. Compounds and controls (23 nL) were transferred via Kalypsys PinTool. The plates were incubated for 10 min at room temperature, and then read on ViewLux (Perkin-Elmer) High-throughput CCD imager using FITC polarization filter sets for the fluorescein-labeled decapeptide probe.During dispense, reagent bottles were kept submerged into 4 deg C water bath and all liquid lines were covered with aluminum foil to minimize probe and protein degradation. All screening operations were performed on a Kalypsys robotic system (Kalypsys, Inc., San Diego, CA) containing one RX-130 and two RX-90 anthropomorphic robotic arms.
Potency is read from the fitted curve at half-maximal effect.

SMILES | Potency
NC(=O)COc1c(F)cc(SCCNS(=O)(=O)c2ccccc2)cc1F | inactive
C[N+](C)(C)CC#CCOC(=O)Nc1cccc(Cl)c1 | inactive
O=[N+]([O-])c1cc(O)c(O)c([N+](=O)[O-])c1 | inactive
c1ccc2c(c1)[I+]c1ccccc1-2 | inactive
N#CC(C#N)=Cc1cc(O)c(O)c(O)c1 | inactive
NCCc1c[nH]c2ccc(C(N)=O)cc12 | inactive
CCCN(CCC)CCc1ccc(O)c(O)c1 | inactive
CP(=O)(O)C1=CCNCC1 | inactive
C[N+](C)(C)CC#CCN1CCCC1=O | inactive
CCCN(CCC)C1Cc2cc(OC)c(OC)cc2C1 | inactive
O=C1C=CC(=O)C=C1 | inactive
CCCN(CCC)CCc1c[nH]c2ccc(C(N)=O)cc12 | inactive
N#CCCN | inactive
C[N+]1(C)[C@@H]2CC[C@H]1CC(OC(=O)c1c[nH]c3ccccc13)C2 (stereo not given in full) | inactive
NC(N)=NOCC[C@H](N)C(=O)O | inactive
CCCn1c(=O)c2[nH]c(C3CCCC3)nc2n(CCCOC(=O)c2ccc(S(=O)(=O)F)cc2)c1=O | inactive
NCCCP(=O)(O)O | inactive
N[C@@H](Cn1oc(=O)[nH]c1=O)C(=O)O | inactive
c1ccc2cc(CC3=NCCN3)ccc2c1 | inactive
CCCN(CCC)[C@@H]1CCc2cccc(O)c2C1 | inactive

SMILES | Potency
CC(C)(C)c1cc(C=C(C#N)C#N)cc(C(C)(C)C)c1O | inactive
NC(=O)CI | inactive
Cc1[nH]c2ccc(O)cc2c1CCN | inactive
O=c1c2ccccc2[se]n1-c1ccccc1 | 12.6 µM (active)
C[N+](C)(C)CCOC(=O)CBr | inactive
COc1ccc2[nH]c3c(c2c1)CCNC3 | inactive
NNC(=O)c1ccc(O)cc1 | inactive
OCc1cnc[nH]1 | inactive
c1ccc2c(N3CCNCC3)cccc2c1 | inactive
O=C(O)c1cc[c]([Hg][Cl])cc1 | 25.1 µM (active)
CCCn1c(C)c(C(=O)c2ccc3ccccc3c2)c2ccccc21 | inactive
Cc1sc2ccccc2c1CC1=NCCN1 | inactive
COc1ccc2c(c1)/C(=C/c1cnc[nH]1)C(=O)N2 | inactive
NCCc1ccc(S(=O)(=O)F)cc1 | inactive
CN1CCc2cccc(Cl)c2CC1 | inactive
C[N+]1(C)CCN(c2ccccc2)CC1 | inactive
Nc1ccc(CCN2CCN(c3cccc(C(F)(F)F)c3)CC2)cc1 | inactive
Clc1ccc(N2C[C@H]3CC[C@@H](C2)N3)nn1 | inactive
C[C@H](N)CN1CCc2ccc(Br)cc21 | inactive
CCN(CCCl)Cc1ccccc1Br | inactive
